Screening results as filed in PubChem BioAssay.
Sampled rows, rich in hits. Any-hit rate of the full collection: about 8%.
RORg inh: ROR gamma (mouse) transcription inhibition; Potency, µM (series often up to 53.6 µM), actives largely listed as inhibitors; Drosophila S2 Gal4-RORgamma UAS-luciferase reporter, 20 h; P51450; AID 2551; 310,000 compounds, 5.4% hits; also: nearly all actives have a fitted effect of over 60% in size
Target sequence (P51450 whole entry, looked up, the tested form may be a part): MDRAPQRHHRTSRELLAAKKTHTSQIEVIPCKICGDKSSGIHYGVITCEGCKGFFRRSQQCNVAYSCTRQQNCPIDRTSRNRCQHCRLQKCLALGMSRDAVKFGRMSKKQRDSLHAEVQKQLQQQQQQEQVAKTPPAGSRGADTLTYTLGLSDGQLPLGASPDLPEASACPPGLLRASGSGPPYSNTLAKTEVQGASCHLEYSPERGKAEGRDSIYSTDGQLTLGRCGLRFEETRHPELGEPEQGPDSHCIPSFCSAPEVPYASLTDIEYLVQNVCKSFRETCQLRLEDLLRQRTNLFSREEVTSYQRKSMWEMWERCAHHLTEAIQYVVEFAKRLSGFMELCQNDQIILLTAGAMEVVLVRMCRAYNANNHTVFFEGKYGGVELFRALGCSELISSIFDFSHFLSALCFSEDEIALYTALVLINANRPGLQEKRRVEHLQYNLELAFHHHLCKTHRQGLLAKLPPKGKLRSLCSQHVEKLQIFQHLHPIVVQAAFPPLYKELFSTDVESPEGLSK
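Luciferase reporter read in Schneider cells carrying Gal4-RORγ (mouse) and UAS-Photinus luciferase; cells given compound 1 h before 700 uM copper sulfate induction, then incubated 20 h at ambient temperature.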
Gal4-VP16 FLuc: Gal4-VP16 reporter inhibition counter-screen; Drosophila S2 Gal4-VP16 UAS-luciferase, luminescence, 20 h; Potency, µM (series often up to 53.6 µM), hits mostly inhibitors; AID 2546; 310,000 compounds, 3.5% hits;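 also: Gal4-VP16 expression switched on by copper sulfate through the metallothionein promoter; nearly all actives have a fitted effect of over 50% in size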
FBPA coupling cs: counter-screen for Giardia aldolase inhibitors: coupling enzyme system; activity change, negative = inhibition, % at 58.2 µM, hits read low; 290,000 compounds, 0.67% hits; coupling enzyme system counterscreen, AmpLite Red fluorescence; AID 2472; in the data active = activity change below about -30%
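Activity here indicates interference with the coupling reaction, not aldolase inhibition. Compounds at 57.5 uM final met coupling enzymes for 10 min at RT; substrate and AmpLite Red detection followed, with a 525/598 nm fluorescence read after 20 min.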
TSHR antag: antagonists of human thyroid stimulating hormone receptor; TSHR-expressing cells, TSH-stimulated cAMP HTRF, 2 h; active compounds read low; activity change, negative = inhibition, % at 11.5 µM; 330,000 compounds, 0.2% hits;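 active = activity change below a set negative limit, meaning inhibition stronger than a set level, cut at about -70% in these data; inconclusive = activity change between two set negative limits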
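Competitive HTRF cAMP read-out (cryptate anti-cAMP antibody, cAMP-d2; 30 min, room temperature) in freshly harvested TSHR cells. Compounds added before TSH at EC80 (4nM final), followed by 2 hours' incubation at 37 deg C.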
ELG1 repair inh: blocks ELG1-dependent DNA repair in HEK293T cells; 330,000 compounds, 2.3% hits; HEK293T ELG1-luciferase reporter, luminescence, 16 h; DNA damage induced by 5-fluorouridine; Potency, µM (titrated, usually from 46.1 µM), most hits filed as inhibitors; AID 504467; also: nearly all actives have a fitted effect of over 55% in size
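Step one: seed 2,000 cells per well. Step two: pin-transfer compound or DMSO alongside 5-fluorouridine. Step three: incubate 16 hr, 37 °C, 5% CO2. Step four: add ONE-Glo, wait 30 min, read luminescence.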
A number is an active result; . = inactive; ? = inconclusive; / = no result given; [ ] = remark or other dose. Unless noted, calls follow the shape of the dose curve; as a rule, active = well fitted curve in the direction sought with a large enough effect; inconclusive = small, poorly fitted or top-dose-only effect, or another doubt; inactive = no such curve, though single readings can be large; an effect the other way counts as inactive or inconclusive.

SMILES | RORg inh | Gal4-VP16 FLuc | FBPA coupling cs | TSHR antag | ELG1 repair inh
Cc1ccc(Cl)c(NC(=S)N(CCCN2CCOCC2)Cc2ccco2)c1 | 8.9µM | ? | . | . | .
Cc1noc2ncnc(Sc3ccc(Cl)cc3)c12 | 7.08µM | 6.31µM | . | / | /
O=C(NC(=S)Nc1ccc(NC(=O)c2cccs2)cc1)c1cc2ccccc2o1 | 7.1µM | 7.9µM | . | . | .
CCOc1ncccc1C(=O)Nc1cc(S(=O)(=O)N2CCCCC2)ccc1OC | / | / | / | . | .
O=C(c1ccco1)[C@@H]1[C@@H]2C(=O)N(c3ccc(F)cc3)C(=O)[C@@H]2C2c3ccccc3C=CN21 (stereo partly specified) | . | . | -40 | . | .
O=C1CCCN1C(=O)CSc1ncnc2sccc12 | / | / | / | . | .
N#Cc1c(NC(=O)c2ccccc2Cl)n(Cc2ccccc2)c2nc3ccccc3nc12 | ? | ? | -38.6 | . | 20.6µM
COc1ccc(C2c3ccc4ccccc4c3Oc3ncn(CCCO)c(=N)c32)cc1OC (stereo unspecified) | . | . | . | . | .
O=C(NC(=S)NCCN1CCOCC1)c1ccc(F)cc1 | . | . | . | . | .
Cn1c(-c2ccc(=O)[nH]c2)nc2ccccc21 | . | . | -33.1 | . | ?
Cc1nc2ccc(NC(=S)NC3CCCCC3)cc2nc1C | 5µM | .[10 µM] | -35 | . | ?
Cc1ccc(NC(=S)N2CCc3[nH]c4ccccc4c3C2)cc1 | 6.3µM | . | . | . | .
Cc1ccccc1C(N)c1ccncc1 (stereo unspecified) | . | . | . | . | .
CCn1c(SCC(O)c2ccccc2)nnc1-c1ccccc1 (stereo unspecified) | . | . | . | . | ?
Cn1c(=O)n(Cc2ccccc2)c(=O)c2c1nc(NCC1CCCO1)n2Cc1ccccc1 (stereo unspecified) | . | . | . | . | 21µM
CC(C)(C)C1=NN(C(=O)c2ccccc2)C(O)(C(C)(C)C)C1 (stereo unspecified) | . | . | . | . | .
Nc1nc2c(c(=O)[nH]1)N(C=O)[C@H](CNc1ccc(C(=O)N[C@@H](CCC(=O)O)C(=O)O)cc1)CN2 | .[2.98 µM] | . | . | / | /
CCCN(CCC)C(=O)c1ccc2c(=O)n(Cc3ccco3)c(=S)[nH]c2c1 | 3.2µM | ? | . | . | .
COc1ccc(CNC(=O)c2c(N)n(CCCN3CCOCC3)c3nc4ccccc4nc23)cc1 | ? | ? | . | . | 21µM
CCOC(=O)C1(CCCc2ccccc2)CCN(C(=O)CN2C(=O)CSC2=O)CC1 | . | . | . | . | 12µM
S=c1[nH]nc(-c2ccc3ccccc3n2)n1-c1ccc2ncccc2c1 | ? | ? | . | . | .
COc1ccc(/C=C2\SC(=S)N(CCCC(=O)N3CCOCC3)C2=O)cc1OC | . | . | . | . | ?
CCOC(=O)c1ccc(NS(=O)(=O)c2c(C)nc3sccn3c2=O)cc1 | ? | . | . | . | .
Cc1c(-c2ccc(Cl)cc2)oc(=O)c2c(N)n(-c3ccccc3)nc12 | 7.94µM | ? | . | . | ?
CC(=O)NC(c1cccs1)c1cc([N+](=O)[O-])c2cccnc2c1O (stereo unspecified) | 6.3µM | 16µM | . | . | ?
SMILES | RORg inh | Gal4-VP16 FLuc | FBPA coupling cs | TSHR antag | ELG1 repair inh
C=CCn1c(C)cc(C(=O)CN2C(=O)c3ccccc3S2(=O)=O)c1C | / | / | / | . | ?
Cc1ccc(C(=O)NCC(=O)Nc2ccc(Cl)cc2)s1 | / | / | / | . | .
Cc1cccnc1NC(=S)NCCc1ccccc1 | 2.8µM | 10µM | . | . | ?
O=C(CCN1CCCC1Cc1ccccc1)c1ccc2c(c1)OCCO2 (stereo unspecified) | 5.01µM | 5.62µM | . | / | /
COc1ccc(Cl)cc1NC(=S)NCCc1ccc(F)cc1 | 14µM | 18µM | . | . | .
Cc1cc(C(=O)NC2CCCc3c2cnn3-c2ccc(C(C)(C)C)cc2)nn1C (stereo unspecified) | ? | 11µM | / | . | .
Cc1cc(-c2ccc(C)c(S(=O)(=O)NCc3ccc(OC(C)C)cc3)c2)on1 | . | . | . | . | ?
CC(=O)Nc1ccc(NC(=S)NC(=O)C2CC2)cc1 | . | . | . | . | ?
O=C(N/N=C/c1ccccn1)c1cc(-c2ccc(Br)cc2)nc2ccccc12 | 0.63µM | 1.1µM | . | . | ?
CC(C)CNC(=S)NC(=O)c1ccc(F)cc1 | 7.9µM | ? | . | . | ?
COc1ccc(/C=N/Nc2nc(C(=O)O)cs2)cc1 | 3.5µM | 5µM | . | . | ?
CN(CC(=O)Nc1c(Cl)cccc1Cl)C(=O)Cc1ccc2c(c1)CCC2 | / | / | / | . | .
CCC(=O)NC(c1cccs1)c1cc(Cl)c2ccccc2c1O (stereo unspecified) | / | / | / | . | ?
C=C1N[C@]2(C(=O)COC(C)=O)[C@@H](C[C@H]3[C@@H]4CCC5=CC(=O)C=C[C@]5(C)[C@H]4[C@@H](O)C[C@@]32C)O1 | . | . | / | / | /
Cc1sc(NC(=O)c2cc(-c3ccc(Cl)cc3)nc3ccccc23)c(C(N)=O)c1C | ? | ? | . | . | .
Cc1ccc(C(=O)N/C(=C\c2ccc(-c3ccccc3[N+](=O)[O-])o2)C(=O)NCCCN(C)C)cc1 | . | . | . | . | .
COc1ccc(-c2nc3c4ccccc4ccn3c2CN2CCCCC2)cc1 | 7.94µM | . | . | . | ?
CC(=O)c1cccc(NC(=O)N2CCCCCC2)c1 | . | . | . | . | .
Cc1nc2ccccc2c2oc(C(=O)NCc3ccccn3)cc12 | . | . | . | . | 18µM
CC(=O)c1cc(NC(=O)c2ccc(Cl)cc2)c(=O)oc1/C=C/N(C)C | ? | ? | . | . | .
CCCCCCc1cc2cc(-c3nnc(-c4ccccc4OC)o3)c(=O)oc2cc1O | . | ? | . | ? | 7.3µM
Cc1cccc(C)c1N1CCN(CCn2c(=S)[nH]c3ccccc3c2=O)CC1 | 10µM | ? | . | . | .
CC1(C)CC(=O)C(N=Nc2ccc(F)cc2)=C(O)C1 | . | . | . | . | ?
COC(=O)/C=C1/S/C(=N/NC(=O)c2ccccc2)NC1=O | 2.8µM | . | . | . | .
COCCN1C2=C(C(=O)CC(C)(C)C2)C(c2ccc(OC)c(OC)c2)C2=C1CC(C)(C)CC2=O | .[1.91 µM] | . | . | . | .
Nc1nnc(CC(=O)N/N=C/c2cc([N+](=O)[O-])cc(Br)c2O)s1 | . | .[10 µM] | . | . | .
Cc1ccccc1C(=O)Nc1ccccn1 | . | . | . | / | /
Cc1noc(NC(=O)c2ccc(Cl)c(Cl)c2)c1Cl | ? | 18µM | . | . | .
Cc1ccc(/C=N/Nc2nnc(Cl)c3ccccc23)cc1 | 3.16µM | 12.6µM | . | . | ?
